The record followed here is PubChem BioAssay AID602250 (The Scripps Research Institute Molecular Screening Center, 2012).

The term inhibition denotes the change of the read-out against control, counted positive when it falls.

The structures appear in SMILES notation. Hit rate of the full screen: of about 360,000 compounds, about 2,200 (0.61%) were called active. This is one part of a sample in which actives are shown more often than they occur. Values without a mark were called inactive.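 The calls were made as follows: active = inhibition above a per-plate cutoff, the plate's mean sample inhibition plus 3 SD (cut at about 24% in these data); inactive = the rest.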

The nature of the assay: calcium signal blockers in parental CHO-K1 cells – cell-based, Fluo-8 calcium fluorescence, full deck, 1536-well, counter-screen for M1 antagonist project, primary screen (AID 602250).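 Also: 0% = DMSO plus EC80 ATP and 100% = DMSO alone without ATP.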 The following applies: ATP-induced calcium, Fluo-8 fluorescence, at 3 µM, active compounds read high.
Consider `O=C(c1ccc(C(F)(F)F)cc1)C1CCCN(C(=O)c2csnn2)C1` (stereo unspecified), for which the inhibition is -23.1%.

In the case of `COc1ccc(CC(=O)NC2CCSc3ccccc32)cc1OC` (stereo unspecified), the inhibition was -0.56%.

As to `CCCCn1c(=S)[nH]c2cc(S(=O)(=O)N3CCCCC3)ccc21`, the inhibition is -12.6%.

Consider `O=C1c2cccc3c([N+](=O)[O-])ccc(c23)C(=O)N1CC1CCCO1` (stereo unspecified), for which the inhibition is 24.2% (active).

Turning to `COc1ccc(CCNC(=O)Cc2ccc(C)cc2)cc1OC`, the inhibition was 8.59%.

With `CC(C)C1C(=O)N(Cc2cn(CCC3OCCO3)nn2)CCS(=O)(=O)N1Cc1ccc(-c2ccccc2C(F)(F)F)cc1` (stereo unspecified), the inhibition was -1.16%.

Regarding `COc1ccc(C(=O)C2CCCN(C(=O)c3cc(C)on3)C2)cc1F` (stereo unspecified), the inhibition is -2.55%.

In the case of `CC(=O)N1CCc2c(sc(NC(=O)CCS(=O)(=O)c3ccccc3)c2C#N)C1`, the inhibition is 0.29%.

For `COc1ccccc1Cc1c(-c2ccc(Cl)cc2)nc2c3ccccc3ccn12`, the inhibition was -20.1%.

With `O=S(=O)(Nc1ccc2nc(-c3ccco3)[nH]c2c1)c1ccccc1`, the inhibition is -1.24%.

As for `Fc1ccccc1CNC(=S)Nc1ccc(Cl)cc1`, the inhibition was 7.2%.

For the molecule `CCC(CC)C(=O)Nc1cc(C(=O)OC)cc(C(=O)OC)c1`, the inhibition was -1.71%.

For the molecule `CC(NC(=S)Nc1ccc(S(N)(=O)=O)cc1)c1ccc2c(c1)OCO2` (stereo unspecified), the inhibition was 9.71%.

Take `CCN(CC)CCn1c2c(c(SCC(=O)Nc3nc4ccccc4s3)nc1=O)CCCC2`: the inhibition is 28.3% (active).

Consider `O=C(NCC(=O)N1CCN(c2ncc(C(F)(F)F)cc2Cl)CC1)c1ccc(Br)o1`, for which the inhibition is -11.5%.

On to `Cc1cc(C)c2oc(C(=O)Nc3ccc(S(=O)(=O)Nc4nccc(C)n4)cc3)cc(=O)c2c1`, for which the inhibition was -10.7%.

As to `Cc1cc(=O)n2nc(N3CCCC(C(=O)NCc4cccc(Cl)c4)C3)sc2n1` (stereo unspecified), the inhibition was -13.5%.

Turning to `COc1ccc(C(C#N)Nc2ccccc2C)cc1` (stereo unspecified), the inhibition is -8.31%.

In the case of `C=CCC1(CC=C)CCCN1C(=O)c1cc(COc2ccc(-n3cncn3)cc2)on1`, the inhibition is 31.3% (active).

With `CN(C)S(=O)(=O)c1cccc(NC(=O)COC(=O)C2(c3ccccc3F)CCCC2)c1`, the inhibition is 0.69%.

Consider `CC1=CC2=NC(=O)CC(C)(C(=O)N(CC(=O)NC(C)(C)C)Cc3ccccc3)N2C=C1` (stereo unspecified), for which the inhibition was -17.9%.

For `COc1ccc(Cl)cc1NC(=O)CN(C)C(=O)CCCc1c[nH]c2ccccc12`, the inhibition was 2.49%.

As to `CCCS(=O)(=O)NC(=O)C1(C)CCCN(C(=O)c2cccs2)C1` (stereo unspecified), the inhibition was -9.34%.

For the molecule `CC(=O)c1ccccc1NC(=O)CC1(CC(=O)O)CCCCC1`, the inhibition is -2.82%.

Consider `Cc1oc2c(F)c(F)c(F)c(F)c2c1S(=O)(=O)Nc1cccc(C(F)(F)F)c1`, for which the inhibition is 27.9% (active).

With `CCCCN(C(=O)c1ccc(OC(F)(F)F)cc1)c1c(N)n(CCC)c(=O)[nH]c1=O`, the inhibition is -6.23%.

Turning to `Oc1cc2c(cc1O)CN(C(=S)NCCc1ccc(Cl)cc1)CCC2`, the inhibition was 1.38%.

For the molecule `O=C(Cc1ccc(S(=O)(=O)N2CCOCC2)s1)N1CCN(c2ccc(C(F)(F)F)cc2[N+](=O)[O-])CC1`, the inhibition is 5.21%.

Regarding `Fc1ccccc1CCNc1nnnn1-c1ccccc1`, the inhibition was -1.72%.

As to `COc1ccc(NC(=O)C(NC(C)=O)C(=O)NCc2ccccc2Cl)cc1` (stereo unspecified), the inhibition was 1.86%.

With `CCCc1cc(=O)[nH]c(SCC(=O)Nc2sc3c(c2C#N)CCCC3)n1`, the inhibition is 5.46%.

As to `O=C(Nc1ccncc1)c1cc2ccccc2o1`, the inhibition was 23.7% (active).

As for `CCOC(=O)C1CCN(C(=O)c2ccc3c(=O)n4nc(Nc5ccccc5CC)sc4nc3c2)CC1`, the inhibition is -9.89%.

With `CSc1ccccc1NC(=O)c1ccc2c(c1)CCN2S(C)(=O)=O`, the inhibition is -14.8%.

In the case of `O=C(Cc1cccs1)Nc1ccc([N+](=O)[O-])cc1`, the inhibition is 23.9% (active).

For `COCC(C)NC(=O)c1ccc(-n2nc(C(F)(F)F)cc2-c2cccs2)cc1` (stereo unspecified), the inhibition is -4.35%.

As to `CCCC(=O)N1CCC1(C)C(=O)Nc1ccc(-n2cncn2)cc1` (stereo unspecified), the inhibition is -6.21%.

Take `CC(NC(=S)Nc1ccccc1)C1COc2ccccc2O1` (stereo unspecified): the inhibition is 4.65%.

`CCOC(=O)C1=CCC(c2ccc(F)cc2)N(S(=O)(=O)c2ccc(C)cc2)C1` (stereo unspecified): the inhibition was 31.3% (active).

On to `CC1=C(C(=O)NC2CC(C)(C)Cc3c2cnn3-c2ccc(C)cc2)OCCO1` (stereo unspecified), for which the inhibition is -1.6%.

As to `CC(=O)Nc1ccc(N2C(=O)CC(Sc3nccc(C)n3)C2=O)cc1` (stereo unspecified), the inhibition was 23.8% (active).

On to `CCCc1nc2ccccc2c(C(=O)OCc2nnc(-c3cc(OC)c(OC)c(OC)c3)o2)c1CC`, for which the inhibition was 1.5%.

Take `COc1ccc(OC)c(Nc2nc3ccccc3n3cnnc23)c1`: the inhibition was -12.2%.

In the case of `CN(C(=O)CSc1nnc(-c2n[nH]c3ccccc23)o1)c1ccccc1`, the inhibition is -5.61%.

As to `NS(=O)(=O)c1ccc(NC(=O)COC(=O)CCc2c[nH]c3ccccc23)cc1`, the inhibition is 0.38%.

`CN(C)c1ccc(/C=C2\NC(=S)N(Cc3ccccc3)C2=O)cc1`: the inhibition was 53.4% (active).

As to `COc1ccc(S(=O)(=O)Nc2ccc3oc(C)c(C(C)=O)c3c2)cc1`, the inhibition is 9.32%.

With `Cc1cc(=O)n2nc(N3CCCC(C(=O)N4CCN(C)CC4)C3)sc2n1` (stereo unspecified), the inhibition is 26.5% (active).

For `O=C(COC(=O)c1ccc(F)cc1)NCC1COc2ccccc2O1` (stereo unspecified), the inhibition is -5.85%.

With `CCCc1ccc(-c2c(C)sc(NC(=O)c3ccnn3C)c2C#N)cc1`, the inhibition was 29.1% (active).

Take `O=C(Nc1ccccc1)Nc1nnc(COc2ccccc2F)s1`: the inhibition is 7.01%.

Take `Cc1ccc([C@H]2N[C@]3(CCCN(CC4CCCCC4)C3=O)[C@H]3C(=O)N(Cc4ccccc4)C(=O)[C@@H]23)cc1`: the inhibition was -0.53%.

With `Cc1cc(NC(=O)CCS(=O)(=O)c2ccc(F)cc2)no1`, the inhibition was -0.17%.

On to `COc1cc([N+](=O)[O-])ccc1NC(=O)COC(=O)CCOc1ccc(C)cc1`, for which the inhibition is -5.41%.

For `COc1ccc(CCNc2nc3ccc(C)cc3n3cnnc23)cc1OC`, the inhibition is -5.44%.

With `Cc1cc(S(=O)(=O)NCC(C)C)ccc1OCC(=O)NC1CC1`, the inhibition was 7.62%.
